The list is not random: actives were taken first. Their share in the collection is about 2%.
INS promoter inh – TRM-6 insulin promoter activity inhibition | inhibition, % at 2 µM | 0.9% of 130,000 active | TRM-6 cells (human fetal islet line), insulin promoter-eGFP reporter, imaging; reporter expression induced with tamoxifen;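 active = inhibition above the mean plus 3 SD, with well images judged a real hit on visual review, cut at about 60% in these data, passing the limit was not always enough; inconclusive = inhibition over the cutoff but images rejected on review; inactive = inhibition not above the cutoff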
Insulin prom up – MIN6 insulin promoter up-regulation; MIN6 insulin promoter-GFP reporter, high-content imaging; hits give high values; 0.3% of 190,000 active; z-score at 5 µM;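 active = z-score above 3 at 5 µM with at least 500 cells counted in the well; inconclusive = wells under 500 cells, flagged as cytotoxic or low count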
PERK inhibitor – inhibitors of human PERK kinase; inhibition, % at 5.6 µM; 0.17% of 220,000 active; Q9NZJ5; CHO PERK-DD fusion, SEAP luminescence translation reporter;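 active = inhibition above the mean inhibition of all tested compounds plus 3 SD, set separately per screening campaign, cut at about 2.9% in these data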;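 note: PERK kinase domain activated by AP20187 dimerizer at 100 nM; 0% = DMSO with dimerizer and 100% = rapamycin at 8.4 µM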
Target sequence (Q9NZJ5 whole entry, looked up, the tested form may be a part): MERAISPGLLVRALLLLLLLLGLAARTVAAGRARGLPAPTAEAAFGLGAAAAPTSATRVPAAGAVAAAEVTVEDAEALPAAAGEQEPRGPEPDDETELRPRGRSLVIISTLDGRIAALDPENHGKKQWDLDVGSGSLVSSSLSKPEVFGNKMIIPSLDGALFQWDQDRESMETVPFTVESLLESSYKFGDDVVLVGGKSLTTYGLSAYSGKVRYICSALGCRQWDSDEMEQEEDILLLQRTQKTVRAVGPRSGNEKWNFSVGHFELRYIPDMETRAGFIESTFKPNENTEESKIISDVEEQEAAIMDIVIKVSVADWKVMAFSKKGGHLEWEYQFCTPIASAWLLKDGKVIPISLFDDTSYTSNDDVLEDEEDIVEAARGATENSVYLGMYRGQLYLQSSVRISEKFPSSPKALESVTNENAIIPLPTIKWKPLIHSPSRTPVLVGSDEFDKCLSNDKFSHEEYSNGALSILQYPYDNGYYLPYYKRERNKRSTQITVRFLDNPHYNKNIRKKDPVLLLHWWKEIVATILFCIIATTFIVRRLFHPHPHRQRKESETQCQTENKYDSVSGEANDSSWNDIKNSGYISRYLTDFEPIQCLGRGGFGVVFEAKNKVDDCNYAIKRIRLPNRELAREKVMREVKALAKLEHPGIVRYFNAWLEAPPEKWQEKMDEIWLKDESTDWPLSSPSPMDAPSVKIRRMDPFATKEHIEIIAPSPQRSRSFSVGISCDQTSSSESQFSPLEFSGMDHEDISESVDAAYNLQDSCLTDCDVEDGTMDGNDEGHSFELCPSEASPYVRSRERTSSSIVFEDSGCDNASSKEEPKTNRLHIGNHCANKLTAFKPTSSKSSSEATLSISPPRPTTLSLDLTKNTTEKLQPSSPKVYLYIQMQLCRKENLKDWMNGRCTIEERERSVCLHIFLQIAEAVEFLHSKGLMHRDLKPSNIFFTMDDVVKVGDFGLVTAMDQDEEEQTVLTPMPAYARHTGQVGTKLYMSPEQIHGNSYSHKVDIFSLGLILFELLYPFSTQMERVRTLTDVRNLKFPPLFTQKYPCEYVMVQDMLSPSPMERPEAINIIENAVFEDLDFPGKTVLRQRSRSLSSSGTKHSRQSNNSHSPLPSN
eIF4E-4G inh – eIF4E/eIF4G interaction inhibition in translation initiation; P63073+Q04637; TR-FRET eIF4E-eIF4GI(517-606) binding, 2 h; inhibition, % at 21.7 µM; 0.37% of 220,000 active;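 active = inhibition above about 30%, limit read from the data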;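 note: 0% = full FRET control wells and 100% = background wells lacking eIF4GI fragment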
Autophagy mod – alters autophagy in cells; 0.98% of 190,000 active; MEF GFP-LC3 puncta imaging; test concentration mostly 10 µM; calls only at 10 µM (by protocol);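 active = percentage of spot-positive cells more than 3 SD above its plate mean, without a fluorescence outlier flag or 80% toxicity; inconclusive = no clear call, values can overlap the other calls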;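 note: spot-positive cell cutoff set from DMSO-treated cells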
Numbers without * were called inactive; i = inactive; u = inconclusive; x = no result given; + = active, no number.

SMILES	INS promoter inh	Insulin prom up	PERK inhibitor	eIF4E-4G inh	Autophagy mod
COc1ccc(Nc2c3c(nc4c(-c5ccccc5)c(C)nn24)CCC3)cc1	91*	0.05	0	7	i
CCOc1ccc(NC(=O)/C=C/c2ccc(OC)cc2)c([N+](=O)[O-])c1	13	-0.26	0	-8	+
CC(C)(C)OC(=O)N1CCC(c2cc(=O)n3[nH]cc(C(=O)NC4CCCC4)c3n2)CC1	x	0.5	3.2*	-2	i
COc1ccc(-c2cnnc(N/N=C/C(C)=C/c3ccccc3)n2)cc1	-6	0.42	0	-4	i
COC(=O)c1ccc(C(NC(=O)c2cccnc2)NC(=O)c2cccnc2)cc1	x	-0.49	0	0	+
CCc1cc(=S)n2c([nH]c3ccccc32)c1C#N	0	0.3	0	3	i
Cc1ccc(NC(=O)c2cc(NC(=O)c3ccco3)ccc2N2CCOCC2)cc1Cl	0	-1.3	-2	0	+
Cc1ccc(C(C#N)c2ccc3c(C(F)(F)F)cc(C(F)(F)F)nc3n2)cc1 (centres undefined)	5	0.87	1	1	+
Cc1ccc(C(=O)NNC2=Nc3cccc4cccc2c34)cc1	10	0.02	-1	0	i
C=CCNC(=O)C1CCN(S(=O)(=O)c2ccc(Br)cc2)CC1	x	3.1*	0	3	i
Cc1ccc2cc3c(N)c(C(=O)Nc4c(C)[nH]c(=O)[nH]c4=O)sc3nc2c1	x	x	0	-4	+
Cc1cccn2cc(-c3ccc(Cl)cc3)nc12	x	-0.43	0	3	i
Cc1ccc(SCc2cc(-c3ccc(Cl)cc3)no2)cc1	x	3.1*	1	-1	i
CCOC(=O)CN1C(=O)N[C@@H](c2ccccc2)C(C(C)=O)=C1C	60*	x	1	3	i
CCCCSCc1nc2ccccn2c1Br	24	-0.32	1	1	i
CC(=O)c1cnc(-c2ccccc2Cl)s1	77*	0.17	1	1	i
Cc1ccc(OCC(=O)c2ccc(Cl)s2)c([N+](=O)[O-])n1	x	x	-1	8	i
C/C(=N\Nc1cccc(C(F)(F)F)c1)c1ccc(O)cc1	x	-0.97	0	-1	i
CCc1ccc2[nH]c3nc(SCc4nnc(-c5ccccc5)o4)nnc3c2c1	x	-0.06	1	-15	x
COc1ccc(Cl)cc1NC(=O)CC(C)c1ccccc1 (centres undefined)	-4	x	-2	2	i
CC(C)c1ccc2nc3sc(C(=O)N4CCc5ccccc5C4)c(N)c3cc2c1	x	0.87	1	13	i
O=C1C2C3C=CC(C3)C2C(=O)N1CCCCN1C(=O)C2C3C=CC(C3)C2C1=O (centres undefined)	59	0.47	0	46*	i
O=C(COC(=O)c1cncc(Br)c1)NC1CCCC1	43	0.06	2	3	i
COc1cc(-c2cc(C(=O)Nc3c(Cl)cc(Cl)cc3Cl)c3ccccc3n2)cc(OC)c1OC	0	-1.2	0	2	i
Nc1nnnn1/N=C/c1cc(Cl)cc(Cl)c1OCc1ccc(Cl)cc1Cl	-31	1.1	1	-32	+
SMILES	INS promoter inh	Insulin prom up	PERK inhibitor	eIF4E-4G inh	Autophagy mod
CC1CCCC(C)N1c1nnc(N)s1 (centres undefined)	5	1.3	1	-1	i
COc1ccc(N=Nc2nc(-c3ccccc3)c(-c3ccccc3)[nH]2)cc1	-10	x	-1	-3	i
CCCn1nc(-c2ccccc2)c2nc3ccccc3nc21	x	2.9	0	0	+
Cc1ccc(S(=O)(=O)Nc2csc(C)c2C(=O)O)cc1	x	0.4	1	2	x
Cc1ccc(-c2oc3ccccc3c(=O)c2O)cc1	x	-1.4	0	3	+
CCOC(=O)CNS(=O)(=O)c1ccc(C)cc1	-61	-0.11	0	2	i
C=CCn1c(SCCOc2ccc(OC)cc2)nnc1C(C)NC(=O)Cc1ccc(OC)cc1 (centres undefined)	-271	4.2*	-1	10	i
Nc1c(C(=O)O)sc2nc(-c3ccccc3)cc(-c3ccc(F)cc3)c12	x	0.84	0	8	x
CCNCC(=O)Nc1ccc(N2CCOCC2)cc1	x	0.39	0	-1	+
CN1CCN(CCCNC(=O)c2cc3c(-c4ccc(Cl)cc4)nn(C)c3s2)CC1	x	-1.3	-1	0	+
COc1ccc(CN2CCN(CC(O)Cn3c4ccccc4c4ccccc43)CC2)cc1 (centres undefined)	11	-1.2	-1	1	i
Cc1cc(C)c2[nH]c(=O)c(CN(CC3CCCO3)S(=O)(=O)c3ccc4c(c3)OCCO4)cc2c1 (centres undefined)	24	-0.32	-1	2	i
c1ccc(-c2nc(-c3ccncc3)no2)cc1	u	0.66	1	-2	i

High-throughput results: PubChem BioAssay, several laboratories
